According to ChEMBL document CHEMBL3988442, “University of Dundee, Small-Polar-MMV Screening Library” (2021):
The whole screen tested about 48,000 compounds, of which about 13,000 (27%) showed an effect of 50% or more. The list shows a part of the results.

system: Wolbachia pipientis; experiment: Anti-Wolbachia Cell-Based Screen; assay type: functional; parameters: scale not given: in the data most compounds retested in dose-response had high values; settings: 5 µM

Going from `CN1CCN(c2cnn(Cc3ccc(S(C)(=O)=O)cc3)c(=O)c2)CC1` to `CN(C1CCN(c2ccccn2)CC1)S(=O)(=O)c1ccc(F)cc1`, the “Percent Effect” value rises from 4.016% to 18.41%.

Going from `Cc1ccc(N2CCCC(N3CCN(CC(F)F)CC3)C2=O)cc1` (centres undefined) to `Cc1ccccc1CC(=O)N(C)C1CCN(c2ccccn2)CC1`, the “Percent Effect” value rises from -21.44% to -4.877%.

Going from `COc1ccccc1C(=O)N(C)C1CCN(c2ccccn2)CC1` to `CN(C(=O)c1ccccc1Cl)C1CCN(c2ccccn2)CC1`, the “Percent Effect” value falls from 177.1% to 11.04%.

Compared with `Cc1cccc(C(=O)N(C)C2CCN(c3ccccn3)CC2)c1C`, `CN(C(=O)c1cccc2[nH]ncc12)C1CCN(c2ccccn2)CC1` is lower in “Percent Effect” value: 141.7% for the first, -1.361% for the second.

Going from `CCOc1ncccc1C(=O)N(C)C1CCN(c2ccccn2)CC1` to `CN(C(=O)CNc1ccc(C#N)cc1)C1CCN(c2ccccn2)CC1`, the “Percent Effect” value falls from 144.5% to 6.622%.

Going from `O=C(Cn1cnnn1)NCC1(O)CCCc2ccccc21` (centres undefined) to `CCOC(=O)CC(C)NC(=O)c1cn(Cc2ccccc2F)nn1` (centres undefined), the “Percent Effect” value falls from -5.769% to -6.246%.

Going from `CC(=O)Nc1ccc(CNC(=O)CNCc2sc(C)nc2C)cc1` to `CN(C)c1cccc(CNC(=O)Nc2ccc3[nH]nnc3c2)n1`, the “Percent Effect” value rises from -27.38% to 0.1018%.

Compared with `CNC(=O)C(C)NC(=O)c1ccc(Oc2cccnc2)cc1` (centres undefined), `CCOc1cc(C(=O)N(C)C)ccc1NC(=O)C(C)c1ccsc1` (centres undefined) is higher in “Percent Effect” value: -6.707% for the first, -4.912% for the second.

Compared with `CN(C(=O)COc1ccc(F)cc1)[C@@H]1CC[C@@H](n2ccnc2)[C@@H]1O`, `CO[C@@H]1CC[C@@H](N(C)C(=O)COc2ccc(F)cc2)[C@H]1O` is lower in “Percent Effect” value: 128.1% for the first, -1.969% for the second.

Going from `CN(C(=O)COc1ccc(F)cc1)[C@@H]1CS(=O)(=O)C[C@H]1O` to `CN(Cc1cccs1)C(=O)CN(C)C1CCc2ccccc21` (centres undefined), the “Percent Effect” value rises from 1.163% to 8.524%.

Going from `Cn1nc(CC(C)(C)C)cc1NC(=O)c1ccc2[nH]nnc2c1` to `CC(C)Cc1cc(NC(=O)c2ccc3[nH]nnc3c2)n(C)n1`, the “Percent Effect” value falls from -11.38% to -17.03%.

Compared with `CCC(CO)N(Cc1ccc(C(=O)O)cc1)Cc1ccsc1` (centres undefined), `CCC(C)N(Cc1ccsc1)C(=O)c1ccc(CO)cc1` (centres undefined) is higher in “Percent Effect” value: 4.353% for the first, 113.9% for the second.

Compared with `CCC(C)N(CC)C(=O)c1ccc2[nH]nnc2c1` (centres undefined), `CCC(C)N(Cc1ccsc1)C(=O)c1ccc2[nH]nnc2c1` (centres undefined) is lower in “Percent Effect” value: 122.8% for the first, 109% for the second.

Compared with `CC(=O)N(Cc1ccsc1)c1ccccc1`, `COC(=O)CN(Cc1ccccc1C)C(=O)C1CCC1` is higher in “Percent Effect” value: -9.96% for the first, 9.342% for the second.

With `CCn1nc(C)c(CCNC(=O)C2CCCN(C(=O)N(C)C)C2)c1C` (centres undefined) the “Percent Effect” value was -3.526%.
